What all share (assay): qHTS profiling for inhibitors of Plasmodium falciparum proliferation (AID 504749); further: nearly all actives have a fitted effect of over 60% in size
A general note: In qHTS, concentration-response curves come from the screen itself.

One test relates to AA1029. Particulars: P. falciparum in erythrocytes, SYBR Green DNA, 72 h; series mostly up to 28.7 µM. Summed up:
(§1)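 Readout was DNA-dye fluorescence from lysed cultures, ex 485/em 535 nm. Parasitized red cells had grown 72 h with compound; data scaled between 0.29 uM artemisinin and DMSO wells and corrected using vehicle-only plates.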

A further test relates to C2A. Particulars: P. falciparum in erythrocytes, SYBR Green DNA, 72 h; series mostly up to 28.7 µM. Put shortly: as §1
For a further test, the system named is CP185. Particulars: P. falciparum in erythrocytes, SYBR Green DNA, 72 h; series mostly up to 28.7 µM. Summed up: as §1
The subject of the next test is CP192. The conditions noted are these: P. falciparum in erythrocytes, SYBR Green DNA, 72 h; series mostly up to 28.7 µM. Put shortly:
as §1

For another test, the system named is CP211. The conditions noted are these: P. falciparum in erythrocytes, SYBR Green DNA, 72 h; series mostly up to 28.7 µM. Put shortly:
as §1

A further test deals with CP238. Particulars: P. falciparum in erythrocytes, SYBR Green DNA, 72 h; series mostly up to 28.7 µM. Summed up:
as §1

In another test the test system is CP256. The conditions noted are these: P. falciparum in erythrocytes, SYBR Green DNA, 72 h; series mostly up to 28.7 µM. Summed up:
as §1

Another test concerns CP262. Particulars: P. falciparum in erythrocytes, SYBR Green DNA, 72 h; series mostly up to 28.7 µM. Summed up: as §1
For a further test, the system named is CP269. The conditions noted are these: P. falciparum in erythrocytes, SYBR Green DNA, 72 h; series mostly up to 28.7 µM. Put shortly:
as §1

A further test has as its system CP305. Particulars: P. falciparum in erythrocytes, SYBR Green DNA, 72 h; series mostly up to 28.7 µM. Summed up:
as §1

The test system of the next test is CP329. Particulars: P. falciparum in erythrocytes, SYBR Green DNA, 72 h; series mostly up to 28.7 µM. Put shortly:
as §1

In the next test the test system is DIV17. Particulars: P. falciparum in erythrocytes, SYBR Green DNA, 72 h; series mostly up to 28.7 µM. Put shortly: as §1
Another test deals with DIV30. The conditions noted are these: P. falciparum in erythrocytes, SYBR Green DNA, 72 h; series mostly up to 28.7 µM. Put shortly: as §1
The test system of a further test is FAB9. The conditions noted are these: P. falciparum in erythrocytes, SYBR Green DNA, 72 h; series mostly up to 28.7 µM. Summed up:
as §1

The next test concerns GB4. Particulars: P. falciparum in erythrocytes, SYBR Green DNA, 72 h; series mostly up to 28.7 µM. Put shortly: as §1
For the next test, the system named is P93_24. The conditions noted are these: P. falciparum in erythrocytes, SYBR Green DNA, 72 h; series mostly up to 28.7 µM. Put shortly: as §1
Another test has as its system P94_40. Particulars: P. falciparum in erythrocytes, SYBR Green DNA, 72 h; series mostly up to 28.7 µM. Put shortly: as §1
The subject of another test is PAD. The conditions noted are these: P. falciparum in erythrocytes, SYBR Green DNA, 72 h; series mostly up to 28.7 µM. Summed up: as §1
The subject of a further test is TAB109. Particulars: P. falciparum in erythrocytes, SYBR Green DNA, 72 h; series mostly up to 12.8 µM. Put shortly:
as §1

A further test has as its system TAB113. Particulars: P. falciparum in erythrocytes, SYBR Green DNA, 72 h; series mostly up to 28.7 µM. Put shortly:
as §1

Experimental findings from PubChem BioAssay (NCATS) are described below.

SMILES strings stand for the structures. Results filed as inconclusive are left out. Active and inactive are the calls of the source. The call rests on the fitted dose curve; in most records, active means well fitted inhibition curve with a large enough effect; inconclusive means small, poorly fitted or top-dose-only effect; inactive means flat fitted curve, though single readings scatter.
Potency means the concentration at half of the fitted maximal effect.

As for `C[C@]12CC[C@H]3[C@@H](CCC4=CC(=O)CC[C@@]43C)[C@@H]1CC[C@@H]2O`, the Potency result in the test with AA1029, in the test on C2A, in the test with CP185, with CP192, with CP211 and in the test with CP238 was “inactive” throughout. The Potency entry in the test with CP256, with CP262, with CP269, in the test on CP305, in the test with CP329 and with DIV17 was “inactive” each time. Moreover, the Potency entry in the test on DIV30, in the test with FAB9, in the test on GB4, with P93_24, in the test with P94_40 and in the test on PAD was “inactive” in each case. In addition, the Potency result in the test with TAB109 and with TAB113 was “inactive” each time.
`COc1ccc2c(c1OC)CN1CCc3cc4c(cc3[C@H]1C2)OCO4`: the Potency is 2510 nM (active) in the test with AA1029; 2240 nM (active) in the test on C2A; 2510 nM (active) with CP185; 2030 nM (active) with CP192; 2030 nM (active) in the test on CP211; 3550 nM (active) in the test with CP238. In addition, the Potency is 3160 nM (active) in the test on CP256; 1610 nM (active) in the test on CP262; 2030 nM (active) with CP269; 2280 nM (active) in the test on CP305; 1610 nM (active) in the test on CP329; 4550 nM (active) in the test with DIV17. For the same compound, the Potency in the test on DIV30 is 2560 nM (active); with FAB9 it was 3160 nM (active); with GB4, 2030 nM (active); with P93_24 it was 2510 nM (active); in the test with P94_40 it was 2510 nM (active); in the test with PAD, 3160 nM (active). Also, the values for the Potency in the test with TAB109 and with TAB113 were 2240 nM (active) and 3160 nM (active), respectively.
